Assay [1] can be described thus: qHTS assay to identify small molecule agonists of the constitutive androstane receptor (CAR) signaling pathway - cell viability counter screen (AID 1224836). Further: nearly all actives have a fitted effect of over 45% in size. Further: potency means the concentration at half of the fitted maximal effect. An outline of the steps: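 Counter screen multiplexed with the CAR reporter readout: HepG2 cells co-transfected with hCAR and the CYP2B6-2.2kb construct receive a 15-concentration compound series and 0.75 uM PK11195 (final), then CellTiter-Fluor fluorescence is read after 23 h.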

The target in assay [2] is Nuclear receptor subfamily 1 group I member 3 (Homo sapiens) (UniProt Q14994). The assay is described as follows: qHTS assay to identify small molecule antagonists of the constitutive androstane receptor (CAR) signaling pathway (AID 1224838). Further: nearly all actives have a fitted effect of over 40% in size. An outline of the steps: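 CITCO-stimulated (50 nM final) HepG2 cells stably transfected with hCAR and CYP2B6-2.2kb luciferase were exposed to compounds at 15 concentrations for 24 h at 37 C/5% CO2. A luciferase reagent was added and luminescence recorded after 30 min.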

For assay [3] the target is unchanged. The assay is described as follows: qHTS assay to identify small molecule agonists of the constitutive androstane receptor (CAR) signaling pathway (AID 1224839). Further: nearly all actives have a fitted effect of over 15% in size. An outline of the steps:
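A 15-concentration quantitative screen uses HepG2 cells co-transfected stably with human CAR and CYP2B6-2.2kb reporter. Treatment lasts 24 h with 0.75 uM PK11195 final present; ONE-Glo luminescence is the signal.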

The nature of assay [4]: qHTS assay to identify small molecule antagonists of the estrogen related receptor signaling pathway with the pleiotropic PPARgamma coactivator (PGC) from Tox21 10K library - cell viability counter screen (AID 1224840; active means well fitted cell-killing curve with a large enough effect in the repeat runs, not every such curve was filed as active; further: nearly all actives have a fitted effect of over 40% in size). The gist of the method: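 Viability counter screen, PGC/ERR cells: 17.5 h compound exposure at 37 C, CellTiter-Fluor fluorescence endpoint.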
A short description of assay [5]: qHTS assay to identify small molecule antagonists of the estrogen related receptor signaling pathway with the pleiotropic PPARgamma coactivator (PGC) from Tox21 10K library (AID 1224841; call rule not given here; further: actives are mostly falling curves and most rising ones were filed inactive; nearly all actives have a fitted effect of over 50% in size). The gist of the method: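 In the PGC/ERR line, DMSO solutions of test chemicals are pin-delivered to 2,000 cells/well six hours after dispensing. Following eighteen hours' incubation, One-Glo reagent is added and luminescence recorded.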

Assay [6] can be described thus: qHTS assay to identify small molecule agonists of the estrogen related receptor signaling pathway with the pleiotropic PPARgamma coactivator (PGC) from Tox21 10K library (AID 1224842). Further: nearly all actives have a fitted effect of over 15% in size. An outline of the steps:
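Luminescence from One-Glo (30 min, room temperature) measured after PGC/ERR cells had 18 h at 37 C with pinned compound (23 nL in DMSO). Cells had been seeded at 2,000 per well and pre-incubated 6 h.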

The target of assay [7] is Thyrotropin receptor (Homo sapiens) (UniProt P16473). The assay is described as follows: qHTS assay to identify small molecule agonists of the thyroid stimulating hormone receptor (TSHR) signaling pathway (AID 1224843; calls by dose curve; further: nearly all actives have a fitted effect of over 45% in size). The gist of the method: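 A cell-based cAMP HTRF format was run in TSHR-transfected HEK293 cells, 800 per well. Treatment: 30 min, room temperature. Detection: 1 h with labelled cAMP and anti-cAMP cryptate. Concentration-response over 15 points, three replicates.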

A short description of assay [8]: qHTS assay to identify small molecule agonists of the hypoxia (HIF-1) signaling pathway - cell viability counter screen (AID 1224844; calls by dose curve; further: nearly all actives have a fitted effect of over 50% in size). An outline of the steps: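 Same wells as the HIF-1 reporter screen; ME-180 cells carrying HRE-bla, 17 hr treatment at 37C; CellTiter-Glo luminescence read after 30 min at room temperature.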
Assay [9] in a line: qHTS assay to identify small molecule agonists of H2AX (AID 1224845; active means well fitted activation curve with a large enough effect in the signal ratio in the repeat runs, not every such curve was filed as active; the % refers to the signal ratio). An outline of the steps:
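Phospho-H2AX Ser139 measured by HTRF (ex 320 nm; em 665 and 620 nm) after 24 hr antibody incubation. Compounds, 15 concentrations, 0.76% DMSO, were applied to CHO-K1 cells for 3hr at 37C before lysis.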

The nature of assay [10]: qHTS assay to identify small molecule agonists of the hypoxia (HIF-1) signaling pathway (AID 1224846; active means well fitted activation curve with a large enough effect in the signal ratio in the repeat runs, not every such curve was filed as active; the % refers to the signal ratio). An outline of the steps: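 In ME-180 cells bearing an HRE-bla construct, 17 h treatment with DMSO-dissolved compounds at 37C was followed by CCF4-AM loading to quantify reporter induction.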
The nature of assay [11]: qHTS assay to identify small molecule agonists of H2AX - cell viability counter screen (AID 1224847; calls by dose curve; further: top concentration of the series differs between compounds; nearly all actives have a fitted effect of over 30% in size). An outline of the steps:
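We seed wild-type CHO-K1 cells overnight, treat them for 3 hr at 37C with compounds in 15-concentration series, and quantify remaining viability by CellTiter-Glo luminescence.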

The nature of assay [12]: qHTS assay to identify small molecule antagonists of the estrogen related receptor (ERR) signaling pathway from Tox21 library (AID 1224848). Further: nearly all actives have a fitted effect of over 50% in size. Further: potency means the concentration at half of the fitted maximal effect. The gist of the method:
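ERR cell line, 2,000 cells/well. 6 h settle, then compound (DMSO) added; 18 h at 37 C; ONE-Glo luminescence after 30 min RT.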

A short description of assay [13]: qHTS assay to identify small molecule agonists of the estrogen related receptor (ERR) signaling pathway from Tox21 library (AID 1224849; calls by dose curve; further: nearly all actives have a fitted effect of over 15% in size). As to conditions: ERR reporter cell line, ONE-Glo luciferase, 18 h. The gist of the method:
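Reporter cells (ERR, NTP source) treated with Tox21 10K compounds 18 h, 37 C. Readout: ONE-Glo luminescence, 30 min RT.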

Assay [14] in a line: qHTS RealTime-Glo MT Cell Viability Assay in HepG2 cells - 24 hour (AID 1224867). Further: nearly all actives have a fitted effect of over 50% in size. An outline of the steps:
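Tox21 10K library screened in qHTS format on HepG2 cells carrying RealTime-Glo reagents. Compounds were added after a 5 h preincubation, and the luminescent signal from continuous culture was measured repeatedly during 40 h treatment.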

A short description of assay [15]: qHTS RealTime-Glo MT Cell Viability Assay in HEK293 cells - 32 hour (AID 1224868). Further: nearly all actives have a fitted effect of over 50% in size. Further: potency means the concentration at half of the fitted maximal effect. An outline of the steps: (§1)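 Luminescence generated by NanoLuc from substrate produced by living HEK293 cells served as the viability signal. Each value reflects the reading at its stated time point during continuous 40 h compound exposure at 37 C.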
Assay [16] can be described thus: A CellTox Green Cytotoxicity Assay to monitor cytotoxicity in HEK293 cells - 0 hour (AID 1224869). Further: nearly all actives have a fitted effect of over 50% in size. Further: potency means the concentration at half of the fitted maximal effect. The gist of the method:
(§2)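 Homogeneous no-lysis format: HEK293 cell suspension mixed with CellTox Green reagent, seeded, incubated 5 h at 37 C/5% CO2, then dosed by pintool with compound in DMSO.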

Assay [17] is described as follows: qHTS RealTime-Glo MT Cell Viability Assay in HepG2 cells - 40 hour (AID 1224870). Further: nearly all actives have a fitted effect of over 50% in size. Further: potency means the concentration at half of the fitted maximal effect. An outline of the steps: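 Real-time viability: cells seeded at 600 per well together with NanoLuc and cell-permeant prosubstrate, compounds added after 5 h incubation. Luminescence tracked at 0, 8, 16, 24, 32 and 40 h of exposure.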
Assay [18] in a line: A CellTox Green Cytotoxicity Assay to monitor cytotoxicity in HEK293 cells - 40 hour (AID 1224871). Further: nearly all actives have a fitted effect of over 45% in size. Further: potency means the concentration at half of the fitted maximal effect. An outline of the steps: as §2
The nature of assay [19]: qHTS RealTime-Glo MT Cell Viability Assay in HEK293 cells - 16 hour (AID 1224872). Further: nearly all actives have a fitted effect of over 50% in size. Further: potency means the concentration at half of the fitted maximal effect. The gist of the method: as §1
Assay [20] in a line: qHTS assay to identify small molecule antagonists of the constitutive androstane receptor (CAR) signaling pathway - cell viability counter screen (AID 1224837). Further: nearly all actives have a fitted effect of over 45% in size. Further: potency means the concentration at half of the fitted maximal effect. The gist of the method: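 In quantitative HTS format, compounds at 15 concentrations were applied to HepG2 cells double-transfected with hCAR and CYP2B6-2.2kb under 50 nM CITCO stimulation; live-cell protease activity was read after 23 hr via CellTiter-Fluor.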

Where “and” joins values, the source holds several entries; their conditions need not be identical. Equal values may be shown once. Records with an inconclusive call do not appear. The source holds several records for some structures; these can differ, active in one and inactive in another. Calls of active or inactive are those of the source. Unless noted, the call rests on the fitted dose curve; in most records, active means well fitted curve in the direction sought with a large enough effect in the repeat runs; inconclusive means weak or mixed curves; inactive means no such curve, though single readings can be large; an effect the other way counts as inactive or inconclusive.
On the % scale 0 is the no-effect control and ±100 the full control effect.

Thyrotropin receptor (Homo sapiens), sequence (P16473 whole entry, looked up): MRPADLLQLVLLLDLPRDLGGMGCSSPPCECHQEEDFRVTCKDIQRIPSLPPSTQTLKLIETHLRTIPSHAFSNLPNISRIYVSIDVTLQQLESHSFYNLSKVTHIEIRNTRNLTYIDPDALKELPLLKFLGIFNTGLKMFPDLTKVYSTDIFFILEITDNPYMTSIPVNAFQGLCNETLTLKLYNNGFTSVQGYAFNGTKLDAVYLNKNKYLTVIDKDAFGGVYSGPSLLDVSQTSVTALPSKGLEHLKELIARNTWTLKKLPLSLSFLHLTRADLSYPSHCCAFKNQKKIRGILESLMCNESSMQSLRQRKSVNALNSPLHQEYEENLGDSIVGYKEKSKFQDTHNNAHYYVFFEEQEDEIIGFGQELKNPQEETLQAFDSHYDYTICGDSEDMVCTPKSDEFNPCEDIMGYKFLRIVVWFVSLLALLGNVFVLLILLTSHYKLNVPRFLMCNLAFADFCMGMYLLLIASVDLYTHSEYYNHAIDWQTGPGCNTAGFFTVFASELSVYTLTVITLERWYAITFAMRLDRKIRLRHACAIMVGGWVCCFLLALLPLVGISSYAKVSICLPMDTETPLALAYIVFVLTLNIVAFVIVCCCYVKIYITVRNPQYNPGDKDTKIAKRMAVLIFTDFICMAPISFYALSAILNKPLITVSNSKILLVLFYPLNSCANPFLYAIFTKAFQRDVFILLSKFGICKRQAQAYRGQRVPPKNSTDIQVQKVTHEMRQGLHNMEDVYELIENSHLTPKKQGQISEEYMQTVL
Nuclear receptor subfamily 1 group I member 3 (Homo sapiens), sequence (Q14994 whole entry, looked up): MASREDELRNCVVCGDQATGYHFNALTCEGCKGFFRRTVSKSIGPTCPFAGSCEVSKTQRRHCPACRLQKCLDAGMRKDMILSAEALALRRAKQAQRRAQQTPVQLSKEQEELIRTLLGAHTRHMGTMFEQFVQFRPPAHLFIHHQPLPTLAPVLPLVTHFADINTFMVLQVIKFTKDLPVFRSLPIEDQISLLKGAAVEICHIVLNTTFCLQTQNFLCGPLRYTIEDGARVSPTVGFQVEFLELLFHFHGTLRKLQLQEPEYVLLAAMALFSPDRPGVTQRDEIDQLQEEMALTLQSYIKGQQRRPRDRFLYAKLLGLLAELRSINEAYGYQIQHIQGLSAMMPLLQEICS

Turning to `C#CC(C)(CC)OC(=O)c1ccccc1C(=O)O` (configuration not stated), the Potency entry in [1], in [2], in [3], in assay [4], in assay [5] and in assay [6] was “inactive” each time. For the same compound, the Potency result in assay [7], in assay [8], in assay [9], in [10], in assay [11] and in assay [12] was “inactive” throughout. Moreover, the Potency result in assay [14], in assay [15], in assay [16], in [17], in assay [18] and in assay [19] was “inactive” each time. For the same compound, in assay [13] (at 42.5 µM (top of the series)), the activity change, positive = activation is 0.513% (inactive).

With `COC(=O)c1cccc(C(=O)OC)c1`, the Potency entry in assay [1], in assay [2], in assay [3], in assay [4], in [8] and in assay [9] was “inactive” throughout. In addition, the Potency entry in assay [10], in assay [11], in [14], in [15], in assay [17] and in [19] was “inactive” in each case. In addition, the Potency result in assay [16] was “inactive and 43.6 µM (active)”; in assay [18] it was “inactive and 38.9 µM (active)”.

Turning to `CC(=O)Nc1ccc(C(=O)CCl)cc1`, the Potency entry in assay [1], in assay [20], in assay [4], in assay [7], in assay [9] and in assay [10] was “inactive” throughout. Besides, the Potency result in assay [14] and in assay [16] was “inactive” in each case. For the same compound, the Potency result in assay [15] was “inactive and 24.5 µM (active)”; in [17] it was “inactive and 24.5 µM (active)”; in assay [18], “inactive and 15.5 µM (active)”; in [19], “inactive and 13.8 µM (active)”.

Turning to `CC[C@]1(O)C[C@@H]2CN(CCc3c([nH]c4ccccc34)[C@@](C(=O)OC)(c3cc4c(cc3OC)N(C)[C@H]3[C@@](O)(C(=O)OC)[C@H](OC(C)=O)[C@]5(CC)C=CCN6CC[C@]43[C@@H]65)C2)C1`, the Potency in assay [1] is 1.19 µM (active) and 2.98 µM (active); in assay [20], 2.66 µM (active) and 4.22 µM (active); in assay [12], 26.6 µM (active); in assay [15] it was 16.9 nM (active) and 4.8 nM (active). Besides, the Potency result in assay [4], in [7], in assay [9], in assay [10], in [16] and in assay [17] was “inactive” throughout. For the same compound, the Potency result in assay [18] and in [19] was “inactive” each time. Moreover, the activity change, positive = activation in assay [13] (at 42.5 µM (top of the series)) is -22% (inactive) and -33.9% (inactive).

Take `CC(C)(O)CCC(C)(C)O`: the Potency result in assay [1], in assay [2], in [3], in [4], in assay [5] and in [6] was “inactive” each time. The Potency result in assay [7], in assay [8], in assay [9], in [10], in assay [11] and in assay [12] was “inactive” in each case. In addition, the Potency result in assay [14], in assay [16], in assay [17], in assay [18] and in assay [19] was “inactive” each time. In addition, in assay [13] (at 92.4 µM (top of the series)), the activity change, positive = activation was -1.25% (inactive).

`C/C=C/c1ccc(OCC)c(O)c1`: the Potency entry in [1], in assay [2], in [3], in [4], in assay [7] and in assay [8] was “inactive” in each case. Besides, the Potency result in assay [9], in assay [10], in [14], in assay [15], in assay [16] and in assay [17] was “inactive” in each case. The Potency result in assay [18] and in [19] was “inactive” in each case.

For `CC(C)(c1ccccc1)c1ccc(Nc2ccc(C(C)(C)c3ccccc3)cc2)cc1`, the Potency result in assay [1], in assay [2], in [3], in assay [4], in assay [5] and in assay [7] was “inactive” each time. For the same compound, the Potency entry in assay [8], in [9], in [11], in [14], in assay [15] and in [16] was “inactive” each time. In addition, the Potency entry in assay [17], in [18] and in assay [19] was “inactive” each time. In assay [12], the Potency was 15.3 µM (active) and inactive. Besides, the activity change, positive = activation in [13] (at 92.4 µM (top of the series)) was -43.2% (inactive) and -18.6% (inactive).
